# High-throughput results (PubChem)
# The list is not random: actives were taken first. Their share in the collection is about 12%.
# NS1 function inh = blocks influenza NS1 protein function; Potency, µM (doses to about 46.1 µM), for the others: at the top dose activity, positive = more growth; hit rate 0.4% among 270,000; AID 2326; note: potency is the fitted concentration of half-maximal effect; actives are rising curves; nearly all actives have a fitted effect of over 50% in size
#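 Recovery from NS1-induced slow growth read by OD600 in budding yeast switched to galactose assay medium (pH 6.0, -URA) at 1:100 dilution. Compound 23 nl per well; the matching strain lacking NS1 serves as control.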
# CHX counter = counter-screen for Shiga toxin inhibitors: cycloheximide protein synthesis inhibition; cell reporter, cycloheximide protein synthesis inhibition counterscreen; max response, %; hit rate 12% among 300,000; in the data active = max response mostly above about 13%, no sharp cut-off; inactive = mostly below about 14%; note: read at 38.3 µM for the half of the compounds with a filed dose; 0% is about no effect
# SARS PLP yeast = blocks SARS-CoV papain-like protease in a yeast assay; S. cerevisiae expressing SARS-CoV PLpro, growth rescue; Potency, µM (doses to about 32.9 µM), without a hit: top-dose activity, positive = growth rescue, most hits filed as activators; hit rate 0.19% among 330,000; AID 485353; note: potency is the fitted concentration of half-maximal effect; 0% is about no effect; nearly all actives have a fitted effect of over 55% in size
# Shiga toxin inh = blocks Shiga toxin action in Vero cells; Vero cells, Shiga toxin protein synthesis inhibition reporter; inhibition, % at 38.7 µM; hit rate 9.2% among 290,000; AID 2315; in the data active = inhibition mostly above about 28%, no sharp cut-off; inactive = mostly below about 43%; note: 0% is about no effect
# Numbers without * were called inactive; ? = inconclusive; nt = not tested or not shown; + = active, no number; ! = not active in a repeat. Unless noted, calls come from the whole dose curve.
SMILES,NS1 function inh,CHX counter,SARS PLP yeast,Shiga toxin inh
CC1(C)CC(NS(=O)(=O)OCC(Cl)(Cl)Cl)c2cc(C#N)ccc2O1 (centres undefined),5%,-3,-13%,-3
CCOC(=O)Cn1nc(NC(=O)c2ccc(C(=O)OC)cc2)cc1C,4%,19*,?,3
Cc1ccc(C)c(NC(=O)CSc2nc(=O)n(CCN3CCOCC3)c3c2CCCC3)c1,nt,nt,2%,nt
O=C1Nc2ccccc2/C1=N\c1sc2c(c1C(=O)Nc1ccccc1)CCCC2,4%,8,-51%,22*
Cc1ccc(CSc2nnc(SCC(=O)N/N=C/c3c[nH]c4ccccc34)s2)cc1,nt,19*,-1%,42
CCc1ncc(CN2CCCC(C(=O)Nc3ccc(-c4cscn4)cc3)C2)cn1 (centres undefined),1%,15,26%,19
CCC1S/C(=N/N=C/c2ccco2)N(Cc2ccc(F)cc2)C1=O (centres undefined),0%,12,-2%,24
Cc1cc(C)nc(NS(=O)(=O)c2ccc(NC(=O)c3ccc(O)cc3O)cc2)n1,6%,-1,2%,-4
CC(Sc1nnc2ccccn12)C(=O)Nc1ncc(Cl)cc1Cl (centres undefined),-4%,26,2%,18
Clc1ccccc1OCCn1nnc2ccccc21,-23%,45*,4%,63*
Cc1ccc2c(Cl)c(C(=O)NCC3CCCO3)sc2c1 (centres undefined),1%,55*,-4%,77*
COc1ccc(C)cc1NC(=O)NNC(=O)c1ccoc1C,-4%,+,-5%,31*
COc1ccc(-c2cc(C(=O)NCc3cccnc3)no2)cc1OC,-11%,-12,2%,16
Cc1nc(-c2cccc(N)c2)cs1,-15%,8,-8%,29
CC1(C2CC2)NC(=O)N(CC(=O)Nc2ccc(F)cc2F)C1=O (centres undefined),nt,nt,3%,nt
O=C1NC(=Nc2ccccc2)S/C1=C/c1cccs1,nt,41*,0%,69*
CCCCN(C(=O)Cc1ccc(S(=O)(=O)N2CCOCC2)s1)c1c(N)n(CC(C)C)c(=O)[nH]c1=O,nt,nt,3%,nt
COc1ccc(NC(=S)NCc2ccc(F)cc2)cc1,6%,10,-3%,5
COc1ccc2c(c1)CCC1C2=NN(/C(C)=C/C(C)=O)C1c1cccc(F)c1 (centres undefined),-6%,32*,-2%,47*
COc1ccccc1CNC(=O)CNC(=O)c1sc2ccccc2c1Cl,6%,9,0%,6
O=C1CN(C(=O)COC(=O)CCS(=O)(=O)c2ccccc2)c2ccccc2N1,nt,nt,2%,nt
NC(=O)c1ccccc1NC(=O)c1ccccc1Cl,-5%,11,0%,44
Cc1cc(C)nc(SCC(=O)c2ccc(C)c(C)c2)n1,-12%,11*,-2%,25
CCOc1ccc(-c2nnn(CCC#N)n2)cc1OC,-5%,7,1%,21
O=C(CN1C(=O)COc2ccccc21)Nc1ccc2c(c1)OCCO2,7%,12,-1%,32
SMILES,NS1 function inh,CHX counter,SARS PLP yeast,Shiga toxin inh
O=C(/C=C\Nc1cccc(F)c1)c1ccc2c(c1)OCO2,-63%,28*,-7%,26
Cc1ccc(-n2nnc(-c3cc4ccccc4n3C)n2)cc1,?,27*,-1%,33*
Cc1ccc(-c2cc(C(=O)NCC3CCCO3)no2)cc1 (centres undefined),-42%,48*,-13%,49*
CSc1ccc(CNc2ccc(C)c(C)c2)cc1,1%,25*,7%,79*
CCN(CC)S(=O)(=O)c1ccc(Nc2nc3ccccc3n3nnnc23)cc1,?,32*,-1%,109*
CC1=C(C(=O)OCCCBr)C(c2ccc3c(c2)OCO3)NC(=O)N1 (centres undefined),22%,-4,1%,-12
O=C(NC1CCCCC1)C(=S)NC1CCCCC1,2%,1,1%,-1
Cc1ccc(C)c(N2C(=O)c3cc(N4CCOCC4)c([N+](=O)[O-])cc3C2=O)c1,9%,-4,21%,10
COc1ccc(/C=N/Nc2ccc(C(=O)O)cc2)cc1Br,nt,9,-7%,0
c1ccc(COc2ccc(OCCOCCn3cncn3)cc2)cc1,-15%,57*,-6%,80*
CCOC(=O)CSc1nc2cc(C(F)(F)F)cnc2n1C,-1%,0,0%,0
COc1ccc(CNC(=O)C(=O)NCC2CCCO2)cc1 (centres undefined),2%,-1,2%,-2
O=C1N=C2N(CCN3CCCCC3)c3ccccc3N2/C1=C\c1ccc([N+](=O)[O-])o1,0%,-2,1%,-23
CCOC(=O)Cc1cc(=O)n2[nH]c(-c3ccc(Cl)cc3)cc2n1,6%,10,-8%,11
O=C(NN=Cc1ccc(F)c(F)c1)c1ccc(NS(=O)(=O)c2cccs2)cc1,nt,nt,-3%,nt
Cn1nc(-c2ccccc2)cc1NC(=O)c1ccccc1,-9%,12*,0%,19
CN=c1scc(-c2ccc(OC)cc2)n1/N=C(\C)c1cccnc1,nt,32*,-15%,57*
COC(=O)Cc1nc(NC(=O)c2cccs2)sc1C,-7%,35*,0%,54*
Cc1cccc(NC(=O)c2c(NC(=O)c3ccccc3)sc3c2CCCC3)c1,nt,-1,nt,25
O=Cc1ccc(OCCCOc2cccc3cccnc23)cc1,-35%,10,0%,-4
O=C(Nc1ccccc1)c1ccc(Br)o1,-21%,44*,-44%,+!
CCC(=O)Nc1cccc(NC(=S)NC(=O)c2ccccc2C)c1,nt,48*,3%,72*
O=C(Cc1ccccc1F)Nc1ccccc1-c1ccccc1,nt,27*,0%,70*
CCOC(=O)Cc1cn(C(=O)OC(C)(C)C)c2ccccc12,nt,nt,0%,nt
O=C(Cc1ccccc1)NNC(=O)c1ccccc1C(=O)O,3%,15*,5%,27
SMILES,NS1 function inh,CHX counter,SARS PLP yeast,Shiga toxin inh
Nc1cc(Cl)ccc1Oc1ccccc1,7%,-1,2%,-8
O=C(N=Nc1c(O)[nH]c2ccccc12)c1cc(-c2ccc(F)cc2)n[nH]1,nt,5,0%,22
Nc1ccccc1-c1nnc(-c2ccc(-c3ccccc3)cc2)o1,0%,47*,-1%,43*
Cc1onc(-c2ccccc2)c1C(=O)N/N=C/c1cc2c(cc1Cl)OCO2,-7%,-1,6%,10
COc1cccc(/C=C/C(=O)c2ccc(C)c([N+](=O)[O-])c2)c1,-7%,5,5%,12
CCOC(=O)N1CCC(Nc2nc3ccccc3n3nnnc23)CC1,-5%,19*,-5%,54
CC(C)(C)c1ccc(/C=C/C(=O)Nc2cccnc2)cc1,-37%,29*,-3%,70*
Cc1nc2cc(NC(=O)Nc3nccs3)ccc2n1C,-2%,22*,1%,35*
CCCCOC(=O)Nc1ccc(C(C)C)cc1,-3%,40*,0%,86*
O=C(O)CC/C(=N/NC(=O)CNC(=O)Cc1ccc(Cl)cc1)c1ccccc1,2%,-3,9%,-13
Cc1ccc(/C=N/n2cnc3sc(C)c(C)c3c2=O)o1,-2%,26*,-7%,47
COc1ccc(SCCC(=O)NCc2ccncc2)cc1,-3%,-1,-1%,-7
